MITF TRPM1 HTS: MITF TRPM1 promoter activation in melanoma cells. SK-MEL-5 TRPM1-promoter luciferase, 24 h; % of positive control, neutral wells = 0. activation, % at 12.5 µM. 300,000 compounds, 0.75% hits. AID 588334;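 active = mean activation of at least 80% with every replicate also reaching 80%; inconclusive = mean reaches 80% but some replicate falls short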;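 note: 0% = neutral control wells and 100% = parthenolide positive control wells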
SMARCA2 activ: activators of SMARCA2 function | AID 652017 | activation, % at 9.1 µM | 370,000 compounds, 1% hits | MG213 cells, MMTV-luciferase reporter, dexamethasone, overnight; in the data active = activation above about 7.8%;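 note: 0% = vehicle wells and 100% = reference activator wells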
Wnt bcat act: activates Wnt/beta-catenin signaling in a reporter cell assay | AID 743398 | activation, % at 9.35 µM | activator, plate reader | 300,000 compounds, 1.2% hits; in the data active = activation above about 30%, passing the limit was not always enough; inconclusive = no clear call, values can overlap the other calls;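 note: 0% = neutral control wells and 100% = positive control wells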
FGF22 binding: FGF22 (human) thermal shift binding; Q9HCT0; recombinant FGF22 thermal shift, SYPRO orange fluorescence; percent of sucrose octasulfate shift, DMSO zero; activity (Tm shift, normalised), % at 9.99 µM; 340,000 compounds, 1.5% hits; AID 651658;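 active = mean Tm shift, scaled 0 neutral to 100 positive control, at about 1.3% or above, every replicate too, limit read from the data; inconclusive = no clear call, values can overlap the other calls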
Target sequence (Q9HCT0 whole entry, looked up): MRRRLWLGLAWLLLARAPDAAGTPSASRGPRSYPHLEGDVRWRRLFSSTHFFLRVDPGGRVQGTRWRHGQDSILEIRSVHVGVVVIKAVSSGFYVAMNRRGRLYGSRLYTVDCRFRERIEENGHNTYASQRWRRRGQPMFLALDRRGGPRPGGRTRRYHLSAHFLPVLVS
AF4-AF9 inh: MLL-AF4/AF9 protein interaction inhibition | P42568 | AlphaScreen, biotin-AF4 peptide binding to FLAG-AF9 | inhibition, % at 10 µM | 350,000 compounds, 0.47% hits | AID 651704;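 active = every replicate reaching a set inhibition limit, whatever the replicate mean, cut at about 25% in these data; inconclusive = mean inhibition reaches that limit but some replicates miss it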;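 note: 0% = plate neutral control median and 100% = total signal loss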
esBAF inh: inhibitors of esBAF chromatin remodeling in mouse ES cells. Bmi1-luciferase knock-in reporter, 24 h; 100% = twice the neutral-well signal. reporter increase, % at 12.5 µM. 350,000 compounds, 2% hits. AID 602393; in the data active = activation above about 40%; inconclusive = no clear call, values can overlap the other calls;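 note: 0% = median of the plate's neutral control wells and 100% = double that signal; a rise in the Bmi1 reporter signal indicates esBAF inhibition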
SMARCA2 act conf: confirmation of SMARCA2 (BRM) function activators | shares compounds with SMARCA2 activ | activation, % at 9.1 µM | 3,500 compounds, 30% hits | MG213 cells, MMTV-luciferase with dexamethasone, luminescence, overnight; MG213 cells expressing E1A, Rb sequestered; DMSO wells 0%, reference activator 100% | AID 652260;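 active = activation above its plate's cutoff, the mean activation of tested wells plus 3 SD, cut at about 7.9% in these data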
VP16 Luc act: GAL4-VP16 reporter activation counter-screen. shares compounds with SMARCA2 activ. HEK293 GAL4-VP16 pG5luc reporter, luciferase luminescence; scaled: DMSO wells 0%, SAHA wells 100%. activation, % at 9.1 µM. 3,500 compounds, 41% hits;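 active = activation above the solvent-only control well mean plus 3 SD, averaged across control plates, cut at about 5.2% in these data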
* hit, by the source's call; ? = inconclusive; · = not tested or not shown. A selection: hits, their analogues and other compounds. The true share with any hit is near 4.3%.

SMILES	MITF TRPM1 HTS	SMARCA2 activ	Wnt bcat act	FGF22 binding	AF4-AF9 inh	esBAF inh	SMARCA2 act conf	VP16 Luc act
Cc1cc(NC(=O)CCCC(=O)NCc2ccccc2)no1	-1	1	-11	0	-1	·	·	·
CC(=O)C(Cl)C(=O)Nc1ccccc1 (stereo not drawn)	22	8.5*	-2	0	-2	-9	-14	0
COc1ccc(NC(=O)N[C@H]2CC[C@@H](CCNS(=O)(=O)c3cccc(Cl)c3)O[C@@H]2CO)cc1	·	·	·	0	3	4	·	·
O=C(/C=C\c1ccc(-c2ccccc2)o1)c1ccccc1	33	8.2*	37*	·	·	·	16*	8.1*
CCCN(C)C[C@H]1Oc2cc(C#CC(C)(C)O)ccc2S(=O)(=O)N([C@@H](C)CO)C[C@H]1C	·	·	·	1	2	-2	·	·
CCCNC(=O)N[C@@H]1CC[C@@H](CC(=O)NC2CCCCC2)O[C@@H]1CO	·	·	·	0	0	-1	·	·
Brc1ccc(-c2nnc(-c3cccc(Br)c3)o2)cc1	78	3	·	·	·	·	·	·
CCC(=O)Nc1ccc2c(c1)C(=O)N(C)C[C@@H](OC)[C@H](C)CN(C(C)=O)[C@H](C)CO2	·	·	·	0	-3	0	·	·
COc1cccc(NC(=O)N2C[C@H](O)COC[C@@H]3O[C@@H](CC(=O)NCCCN4CCOCC4)CC[C@H]32)c1	·	·	·	0	·	2	·	·
O=Cc1ccc2noc(-c3ccc(Cl)cc3)c2c1	33	17*	2	0	11	27	11*	3
COCCCn1c(=O)/c(=C\c2ccccc2OC(F)F)s/c1=C(/C#N)C(=O)NC(C)C	-1	14*	0	·	·	·	5	2
Fc1cccc(CSc2ccc(-c3ccco3)nn2)c1	38	15*	30*	·	·	66*	13*	5.5*
COc1ccccc1NC(=O)Nc1nc2ccc(S(N)(=O)=O)cc2s1	87*	10*	21	0	2	48*	15*	6.3*
N#CC(C#N)=Cc1ccc(NC(=O)c2ccc(Br)cc2)cc1	45	9.2*	27	0	4	·	4	5
Cc1ccc(-c2ccccc2[C@@H]2[C@@H](CO)N(C(=O)NC3CCCC3)[C@H]2C#N)cc1	·	·	·	·	-14	·	·	·
COc1cc(F)ccc1-c1csc(C(C)(O)c2ccc(F)c(F)c2)n1 (stereo not drawn)	·	9.1*	-2	0	-7	-4	-4	0
C[C@H](CO)N1C[C@H](C)[C@H](CN(C)C(=O)Nc2ccc(C(F)(F)F)cc2)OCCCC[C@H](C)Oc2ccc(NS(=O)(=O)c3ccccc3)cc2C1=O	·	·	·	0	-15	1	·	·
CCn1cc(C(=O)N2CCCC(N3CCN(c4ccccc4C)CC3)C2)cn1 (stereo not drawn)	3	12*	-1	0	2	-6	-4	1
CSc1ccc(C(=O)N2CCc3ccc(NC(=O)c4ccccn4)cc3C2)cc1	36	2	14	0	-1	20	·	·
O=c1cc(-c2ccccc2)oc2ccc3ccccc3c12	·	2	-10	0	-2	-74	·	·
CC(O)CNc1nc2c(c(=O)n(Cc3ccccc3)c(=O)n2C)n1C (stereo not drawn)	-6	9.7*	2	0	3	-5	-1	0
COCC(=O)N(C)C[C@@H]1Oc2ncc(-c3ccc(C#N)cc3)cc2C(=O)N([C@@H](C)CO)C[C@H]1C	·	·	·	0	-3	-5	·	·
Cc1ccc(-n2c(C)cc(C=C(C#N)C#N)c2C)cc1	9	12*	25	·	·	11	1	2
C(=C\c1nc(N2CCCCCC2)c2ccccc2n1)/c1ccccc1	9	9.3*	-21	·	·	·	2	3
CCOC(=O)c1ccc2c(c1)sc(=NC(=O)c1ccco1)n2CCOC	14	0	·	·	·	15	·	·
SMILES	MITF TRPM1 HTS	SMARCA2 activ	Wnt bcat act	FGF22 binding	AF4-AF9 inh	esBAF inh	SMARCA2 act conf	VP16 Luc act
Cc1nc(N2CCOCC2)nc(Oc2ccccc2)c1[N+](=O)[O-]	-4	11*	3	0	·	·	1	-2
CC1CCCCC1NC(=O)C(Cc1ccccc1)NS(=O)(=O)c1cccs1 (stereo not drawn)	11	8.7*	0	·	·	-7	3	0
C[C@@H]1CN([C@@H](C)CO)C(=O)c2cc(NS(=O)(=O)c3ccc(F)cc3)ccc2O[C@@H](C)CCCCO[C@H]1CN(C)Cc1ccc(C(=O)O)cc1	·	·	·	0	-3	1	·	·
CC1=[N+]([O-])C(C)(C)C(c2ccc(Br)cc2)=[N+]1[O-]	-2	12*	-3	·	·	·	1	0
CCCOc1cccc(/C=N/NC(=O)c2csc(C)c2C)c1	28	13*	-2	·	·	21	2	2
Cc1cc(OCc2cc(C(=O)N(C)CCOc3ccccc3)no2)cc(C)c1Cl	6	-1	0	0	0	0	·	·
CC12CCC(c3c(C(=O)O)nn(-c4ccccc4)c31)C2(C)C (stereo not drawn)	14	9.4*	-1	0	4	5	-2	0
COc1ccc(-c2nc3ccccc3s2)cc1NC(C)=O	68	9.7*	36*	0	-5	39	7	14*
O=C(OCC(=O)N1CCN(S(=O)(=O)c2ccc(Cl)cc2)CC1)c1ccc([N+](=O)[O-])o1	-15	8.9*	-2	0	5	-9	3	4
COCCN=C1Sc2nc3cc(C)c(C)cc3cc2CN1Cc1cccs1	26	-4	1	1	7	20	·	·
CCC(=O)N1CC2(C1)[C@H](c1ccc(-c3ccccc3)cc1)[C@@H](CO)N2S(C)(=O)=O	·	·	·	0	-2	·	·	·
N#Cc1cccc(NCC(=O)Nc2ccc3c(c2)OCCO3)c1	55	9.8*	15	0	5	·	8	3
CCC1(CC)Nc2ccccc2C(=O)N1c1ccc(NC(C)=O)cc1	9	4	9	·	·	6	·	·
O=C(COC(=O)c1ccccc1NCCO)Nc1ccc(S(=O)(=O)NC2=NCCCCC2)cc1	-4	11*	3	0	-8	0	0	1
CCCOc1ccc(/C(O)=C2\C(=O)C(=O)N(c3ccccn3)C2c2ccccc2F)cc1C (stereo not drawn)	2	15*	3	0	-1	9	5	4
O=C(NN=C1CCCCCC1)c1ccc2c(c1)OCO2	19	10*	-7	43*	0	54*	3	4
O=C(Nc1ccc(C(=O)O)cc1)Nc1cccc([N+](=O)[O-])c1	3	-1	·	0	1	·	·	·
COC(=O)[C@@]1(Cc2ccccc2)COC(c2ccc(OCCCO)cc2)=N1	·	·	·	0	1	·	·	·
Oc1ccc(/C=N/Nc2ccnc3cc(Cl)ccc23)c(O)c1	-8	15*	3	0	6	33	18*	2
